Compounds with a hit are over-represented: about 4% of the library has one in this group of screens.
GDH-TPI counter: GDH-TPI coupling enzyme inhibitors, primary screen, artefact control for M. tuberculosis FBA inhibitor project, biochemical, absorbance, full deck; GDH-TPI coupled enzyme counterscreen, NADH absorbance; inhibition, % at 4.8 µM; hit rate 1.2% among 360,000; AID 588335, 2011; in the data active means inhibition above about 30%
RecA intein inh: Mtb RecA intein splicing inhibitors, primary screen, biochemical, fluorescence, HTS; inhibition, % (no concentration beside the values); cell-free RecA intein splicing; AID 2221, 2009; hit rate 0.75% among 290,000; in the data active means inhibition above about 30%
UGM FP inh: M. tuberculosis UGM enzyme inhibitors, primary screen, biochemical, fluorescence polarization, single point. UDP-galactopyranose mutase (Mycobacterium tuberculosis (strain ATCC 25618 / H37Rv)), …. purified UGM, fluorescence polarization probe displacement. inhibition, % at 10 µM. hit rate 0.06% among 320,000; in the data active means inhibition above about 10%, passing the limit was not always enough
Mtb betalactam: beta-lactam sensitization of Mtb H37Rv, H37Rv. M. tuberculosis H37Rv growth with meropenem, percent inhibition. inhibition, % at 25 µM. hit rate 0.27% among 330,000; call rule not given here;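 further: growth measured after seven days incubation then overnight dye step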
Rv3671c inh: Rv3671c serine protease inhibitors, primary screen, biochemical, fluorescence polarization, M. tuberculosis H37Rv | P9WHR9 | inhibition, % at 5.96 µM | hit rate 0.048% among 320,000 | AID 2606, 2010; in the data active means inhibition above about 38%;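 further: extracellular domain of Rv3671c used as enzyme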
Mtb FBA inh: Mtb FBA enzyme inhibitors, primary screen, biochemical, fluorescence, strain H37Rv; AID 588726, 2011; purified M. tuberculosis FBA, fluorescence read-out; hit rate 2.3% among 360,000; Fructose-bisphosphate aldolase (Mycobacterium tuberculosis (strain ATCC 25618 / H37Rv)), …; inhibition, % at 1 µM; in the data active means inhibition above about 27%
Target sequence (P9WQA3 whole entry, looked up): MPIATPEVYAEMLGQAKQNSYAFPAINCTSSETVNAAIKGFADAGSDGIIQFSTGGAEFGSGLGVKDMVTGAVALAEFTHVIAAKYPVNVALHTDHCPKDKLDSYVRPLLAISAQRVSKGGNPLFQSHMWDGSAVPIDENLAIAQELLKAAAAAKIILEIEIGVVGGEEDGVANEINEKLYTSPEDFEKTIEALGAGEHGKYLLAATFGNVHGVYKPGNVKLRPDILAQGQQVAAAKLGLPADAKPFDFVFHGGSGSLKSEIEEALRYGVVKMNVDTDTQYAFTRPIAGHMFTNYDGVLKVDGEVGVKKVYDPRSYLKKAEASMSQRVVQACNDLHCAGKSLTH
Numbers stand for hits; - = inactive; . = no result given; + = active, no number.

SMILES	GDH-TPI counter	RecA intein inh	UGM FP inh	Mtb betalactam	Rv3671c inh	Mtb FBA inh
O=C(NCc1ccccc1)/C(=C\c1cccc([N+](=O)[O-])c1)NC(=O)c1ccco1	-	.	.	.	.	-
CCCCNC(=O)c1nc(C2CCN(S(=O)(=O)c3ccccc3C(F)(F)F)CC2)oc1-c1cccc(C(F)(F)F)c1	.	.	.	.	.	-
Cc1ccc(-c2csc(NC(=O)CSC3=NCCS3)n2)cc1	-	58	-	-	-	-
CCN1C(=O)N/C(=C/c2cc(C)n(Cc3ccccc3)c2C)C1=O	32	-	-	-	-	-
Cc1ccc(-c2cc(-c3ccc(C)cc3)[n+](-c3ccc(C(=O)O)cc3)c(-c3ccc(C)cc3)c2)cc1	-	-	-	-	-	-
O=c1[nH]c(-[n+]2ccccc2)c(/C=N/N=C(\[O-])c2ccccc2)s1	57	-	-	-	-	-
O=C(O)c1cc(S(=O)(=O)Nc2ccc3cn[nH]c3c2)ccc1Cl	-	.	-	-	-	-
CC(=O)c1cc2ccc(O)cc2oc1=O	-	-	-	-	-	+
CCCCCCOc1ccc(C(=O)n2cnc(N)n2)cc1	-	54	-	-	-	-
NC(=O)C1CC12c1ccccc1-c1ccccc12 (stereo not given)	-	-	-	-	-	-
NC(Cc1ccc(F)cc1)c1csc(Nc2ccc(C(=O)c3ccccc3)cc2)n1 (stereo not given)	-	.	.	.	.	-
COc1ccc(CCNc2ncnc3cc(OC)c(OC)cc23)cc1OC	-	-	.	.	.	-
Cc1ccccc1NC(=S)N/N=C/c1ccc(O)cc1O	56	-	-	-	-	-
O=c1c(Cl)c(NCCCO)cnn1-c1nc2ccccc2[nH]1	-	44	-	-	-	-
O=[N+]([O-])c1ccc(O)c(C=Nc2cccc3ccccc23)c1	-	-	-	-	-	-
CCN(C(=O)c1cc2c(=O)n3ccccc3nc2n1C)C1CCCCC1	-	-	-	-	-	+
NC(=O)CN1C(=O)C(O)(CC(=O)/C=C\C=C\c2ccccc2)c2ccccc21 (stereo not given)	33.6	-	.	-	-	-
NC(=O)c1ccsc1NC(=O)COC(=O)c1ccccc1F	-	.	-	-	-	-
COc1ccc(S(=O)(=O)Nc2cc(C(C)C)c(O)cc2C)cc1	-	-	-	-	-	-
COc1ccc(-c2coc3c(C(=O)NCC(C)C)cccc23)c(C)c1	-	.	.	.	.	-
COc1cc2[nH]c(=O)c(C(=O)NCc3ccccc3Cl)c(O)c2cc1OC	-	-	-	-	.	-
CC(=O)c1ccc(S(=O)(=O)N(CCCO)Cc2cc3cc4c(cc3[nH]c2=O)OCCO4)cc1	-	-	-	-	-	-
Cn1ccc2c(-c3ccc(C(=O)O)cc3)cc3c(c21)C1CCC3C1 (stereo not given)	.	.	.	.	.	+
NC(CCc1ccccc1)c1csc(NC(=O)Nc2cccc(C(F)(F)F)c2)n1 (stereo not given)	-	.	.	.	.	-
Cc1cc(C)cc(OCC(=O)OCC(=O)NC2CC2)c1	-	.	-	-	-	-
SMILES	GDH-TPI counter	RecA intein inh	UGM FP inh	Mtb betalactam	Rv3671c inh	Mtb FBA inh
CC(Oc1ccc2c3c(c(=O)oc2c1)CCC3)C(=O)N[C@@H](Cc1ccccc1)C(=O)O (stereo not given in full)	-	.	-	-	-	-
COC(=O)c1nc(C(=O)OC)c(C(=O)OC)nc1C(=O)OC	-	-	-	-	-	-
Cc1c([N+](=O)[O-])cc(C(=O)Nc2ccc(NC(=O)c3ccco3)cc2)cc1[N+](=O)[O-]	-	-	-	-	-	-
CC1C(=O)NN=C1C(=O)N/N=C\c1ccc(O)cc1O (stereo not given)	62	-	-	-	-	-
COc1cccc(/C=N/NC(=S)Nc2cccnc2)c1	-	.	-	-	-	-
CC(=O)N1CCN(c2ccc(N=Cc3c(O)n(Cc4ccccc4)c(=O)[nH]c3=O)cc2)CC1	33	-	.	.	.	-
N#CC1C(=O)Nc2cccnc21 (stereo not given)	-	.	.	.	.	+
CCOc1ccc(/C=N/NC(=S)Nc2c(C)cccc2C)cc1	32	-	-	-	-	-
O=C(c1cccc(NS(=O)(=O)c2cccc([N+](=O)[O-])c2)c1)N1CCOCC1	-	-	-	-	-	156
CCCCOc1ccc(Cl)cc1CSc1n[nH]c(C)n1	-	.	-	-	-	-
CC(C)CC(N)c1csc(Nc2ccc(C(=O)c3ccccc3)cc2)n1 (stereo not given)	-	.	.	.	.	-
CC(C)C(NC(=O)c1ccc(F)cc1)C(=O)N1CCOCC1 (stereo not given)	-	.	-	-	-	-
Cc1nc(N2CCOCC2)c2c(C)c(C(=O)Nc3ccc(F)cc3F)sc2n1	38	-	-	-	-	-
CCCCc1c(O)nc(SCC(=O)c2ccccc2)n(-c2ccccc2)c1=O	-	-	-	-	-	-
C=CCN1C(=O)/C(=C/c2ccc(-c3ccc(F)cc3)o2)SC1=S	-	-	-	-	-	-
Cc1ccc2sc(-c3ccc(NC(=O)/C=C\C(=O)O)cc3)nc2c1	-	-	.	.	.	+
COc1ccc(NS(=O)(=O)c2cccc(C(=O)OCC(=O)N3CCN(c4ccc(OC)cc4)CC3)c2)cc1	-	.	-	-	-	-
COc1cc(/C=N/NC(=O)c2ccncc2)ccc1OC(=O)c1ccco1	-	-	-	-	-	-
COC(=O)C1=C(C)NC(C)=C(C(=O)OC)C1c1cn(-c2ccccc2)nc1-c1ccco1	34	-	-	-	-	-
O=C(N/N=C/c1ccc2c(c1)OCO2)c1ccc(NS(=O)(=O)c2cccs2)cc1	33	-	-	-	-	-
O=C1N=C(N2CCc3ccccc3C2)S/C1=C\c1cccc(O)c1	32	-	-	-	-	-
CC(C)(C)c1ccc(/C=N/NC(=S)NCc2ccccc2)cc1	-	-	.	-	-	-
CCN(CC)c1ccc(C(=O)OCC(=O)NCC2CCCO2)cc1 (stereo not given)	31.8	-	-	-	-	-
COc1ccc(-c2nc(C#N)c(N3CCCCC3)o2)cc1	-	-	-	-	-	+
O=C1C2CCC(C2)C1CN1CCOCC1 (stereo not given)	-	.	.	.	.	-
O=C(CSc1ccccc1)N1CCCC(N2CCN(c3ccccc3)CC2)C1 (stereo not given)	-	-	-	-	-	-

Assay outcomes as filed in PubChem.
